Data reported in the supplement of paper PMC11732987, “Enantioselective OTUD7B fragment discovery through chemoproteomics screening and high-throughput optimisation” (Communications Chemistry, 2025).

Key:
Experiment in all cases: log2 ratio of Biotin-Ahx-Ub-VS probe labelling (fragment/DMSO); higher = less target engagement (more negative = stronger competition), active = hit call of the paper (q ≤ 0.05, log2 ratio ≤ -1)
Details in all cases: compound concentration: 200 uM; treatment time: 3 h
[1] = target: T1, USP19 (UniProt O94966)
T1 sequence (whole entry): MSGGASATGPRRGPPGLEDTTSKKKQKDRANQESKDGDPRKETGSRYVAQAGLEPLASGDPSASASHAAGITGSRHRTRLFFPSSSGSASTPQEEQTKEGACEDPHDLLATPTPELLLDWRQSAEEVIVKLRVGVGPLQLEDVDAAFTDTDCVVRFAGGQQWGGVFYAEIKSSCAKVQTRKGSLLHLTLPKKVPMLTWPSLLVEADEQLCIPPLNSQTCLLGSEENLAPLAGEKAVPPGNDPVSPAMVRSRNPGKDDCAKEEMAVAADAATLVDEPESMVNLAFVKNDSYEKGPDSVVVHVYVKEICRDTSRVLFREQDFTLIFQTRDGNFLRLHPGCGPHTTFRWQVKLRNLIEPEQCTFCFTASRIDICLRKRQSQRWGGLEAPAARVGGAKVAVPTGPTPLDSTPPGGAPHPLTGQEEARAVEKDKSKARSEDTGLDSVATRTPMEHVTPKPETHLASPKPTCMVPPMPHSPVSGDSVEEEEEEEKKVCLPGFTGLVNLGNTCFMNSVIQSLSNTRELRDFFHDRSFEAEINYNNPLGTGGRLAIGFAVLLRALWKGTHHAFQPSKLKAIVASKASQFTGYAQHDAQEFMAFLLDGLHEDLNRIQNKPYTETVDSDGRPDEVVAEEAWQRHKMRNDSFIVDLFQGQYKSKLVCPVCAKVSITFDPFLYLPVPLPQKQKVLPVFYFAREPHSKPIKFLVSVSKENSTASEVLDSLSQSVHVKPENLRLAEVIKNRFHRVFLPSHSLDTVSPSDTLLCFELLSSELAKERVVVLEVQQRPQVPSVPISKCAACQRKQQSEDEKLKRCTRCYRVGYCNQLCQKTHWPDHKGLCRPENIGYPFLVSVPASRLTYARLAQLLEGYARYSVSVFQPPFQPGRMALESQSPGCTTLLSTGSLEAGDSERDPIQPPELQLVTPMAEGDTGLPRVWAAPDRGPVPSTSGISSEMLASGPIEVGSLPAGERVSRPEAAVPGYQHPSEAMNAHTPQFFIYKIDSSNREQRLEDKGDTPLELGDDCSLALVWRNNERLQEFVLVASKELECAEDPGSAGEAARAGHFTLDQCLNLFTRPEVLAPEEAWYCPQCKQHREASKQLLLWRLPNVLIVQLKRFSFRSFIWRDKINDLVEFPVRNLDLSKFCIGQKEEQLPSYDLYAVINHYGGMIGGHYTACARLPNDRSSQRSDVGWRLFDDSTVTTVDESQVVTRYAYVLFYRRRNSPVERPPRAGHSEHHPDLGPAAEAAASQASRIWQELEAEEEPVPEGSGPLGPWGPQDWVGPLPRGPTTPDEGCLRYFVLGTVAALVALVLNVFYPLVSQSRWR
Procedure, shortened: (§1)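 HEK293T lysate in Tris/CHAPS/IGEPAL buffer with protease inhibitors (495 µg per sample) was given fragment at 200 µM or vehicle for 3 h, in triplicate. It then received Biotin-Ahx-Ub-VS at 0.5 µM final for 1 h. Labelled DUBs were NeutrAvidin-enriched, digested with LysC and trypsin, and run by diaPASEF LC-MS/MS. Values are average log2 fragment/vehicle ratios by unpaired t-test on global-median-normalised Spectronaut quantities of proteins with ≥2 unique peptides.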

[2] = target: T2, USP22 (UniProt Q9UPT9)
T2 sequence (whole entry): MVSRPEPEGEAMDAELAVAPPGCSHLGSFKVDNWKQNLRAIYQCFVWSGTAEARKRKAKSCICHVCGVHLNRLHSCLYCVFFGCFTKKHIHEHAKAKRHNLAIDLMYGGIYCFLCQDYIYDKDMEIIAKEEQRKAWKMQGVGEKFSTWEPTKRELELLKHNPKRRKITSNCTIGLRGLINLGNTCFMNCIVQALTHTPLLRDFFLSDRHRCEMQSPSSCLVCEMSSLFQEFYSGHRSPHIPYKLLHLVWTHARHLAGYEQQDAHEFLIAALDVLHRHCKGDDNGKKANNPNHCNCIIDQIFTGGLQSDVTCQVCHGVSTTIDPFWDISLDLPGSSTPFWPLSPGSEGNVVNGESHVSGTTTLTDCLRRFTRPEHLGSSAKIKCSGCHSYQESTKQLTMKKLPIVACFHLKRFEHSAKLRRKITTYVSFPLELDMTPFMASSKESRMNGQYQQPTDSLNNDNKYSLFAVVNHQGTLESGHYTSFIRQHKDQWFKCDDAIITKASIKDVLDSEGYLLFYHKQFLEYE
Procedure, shortened: as §1

[3] = target: USP24 (UniProt Q9UPU5)
USP24, sequence (Q9UPU5 whole entry): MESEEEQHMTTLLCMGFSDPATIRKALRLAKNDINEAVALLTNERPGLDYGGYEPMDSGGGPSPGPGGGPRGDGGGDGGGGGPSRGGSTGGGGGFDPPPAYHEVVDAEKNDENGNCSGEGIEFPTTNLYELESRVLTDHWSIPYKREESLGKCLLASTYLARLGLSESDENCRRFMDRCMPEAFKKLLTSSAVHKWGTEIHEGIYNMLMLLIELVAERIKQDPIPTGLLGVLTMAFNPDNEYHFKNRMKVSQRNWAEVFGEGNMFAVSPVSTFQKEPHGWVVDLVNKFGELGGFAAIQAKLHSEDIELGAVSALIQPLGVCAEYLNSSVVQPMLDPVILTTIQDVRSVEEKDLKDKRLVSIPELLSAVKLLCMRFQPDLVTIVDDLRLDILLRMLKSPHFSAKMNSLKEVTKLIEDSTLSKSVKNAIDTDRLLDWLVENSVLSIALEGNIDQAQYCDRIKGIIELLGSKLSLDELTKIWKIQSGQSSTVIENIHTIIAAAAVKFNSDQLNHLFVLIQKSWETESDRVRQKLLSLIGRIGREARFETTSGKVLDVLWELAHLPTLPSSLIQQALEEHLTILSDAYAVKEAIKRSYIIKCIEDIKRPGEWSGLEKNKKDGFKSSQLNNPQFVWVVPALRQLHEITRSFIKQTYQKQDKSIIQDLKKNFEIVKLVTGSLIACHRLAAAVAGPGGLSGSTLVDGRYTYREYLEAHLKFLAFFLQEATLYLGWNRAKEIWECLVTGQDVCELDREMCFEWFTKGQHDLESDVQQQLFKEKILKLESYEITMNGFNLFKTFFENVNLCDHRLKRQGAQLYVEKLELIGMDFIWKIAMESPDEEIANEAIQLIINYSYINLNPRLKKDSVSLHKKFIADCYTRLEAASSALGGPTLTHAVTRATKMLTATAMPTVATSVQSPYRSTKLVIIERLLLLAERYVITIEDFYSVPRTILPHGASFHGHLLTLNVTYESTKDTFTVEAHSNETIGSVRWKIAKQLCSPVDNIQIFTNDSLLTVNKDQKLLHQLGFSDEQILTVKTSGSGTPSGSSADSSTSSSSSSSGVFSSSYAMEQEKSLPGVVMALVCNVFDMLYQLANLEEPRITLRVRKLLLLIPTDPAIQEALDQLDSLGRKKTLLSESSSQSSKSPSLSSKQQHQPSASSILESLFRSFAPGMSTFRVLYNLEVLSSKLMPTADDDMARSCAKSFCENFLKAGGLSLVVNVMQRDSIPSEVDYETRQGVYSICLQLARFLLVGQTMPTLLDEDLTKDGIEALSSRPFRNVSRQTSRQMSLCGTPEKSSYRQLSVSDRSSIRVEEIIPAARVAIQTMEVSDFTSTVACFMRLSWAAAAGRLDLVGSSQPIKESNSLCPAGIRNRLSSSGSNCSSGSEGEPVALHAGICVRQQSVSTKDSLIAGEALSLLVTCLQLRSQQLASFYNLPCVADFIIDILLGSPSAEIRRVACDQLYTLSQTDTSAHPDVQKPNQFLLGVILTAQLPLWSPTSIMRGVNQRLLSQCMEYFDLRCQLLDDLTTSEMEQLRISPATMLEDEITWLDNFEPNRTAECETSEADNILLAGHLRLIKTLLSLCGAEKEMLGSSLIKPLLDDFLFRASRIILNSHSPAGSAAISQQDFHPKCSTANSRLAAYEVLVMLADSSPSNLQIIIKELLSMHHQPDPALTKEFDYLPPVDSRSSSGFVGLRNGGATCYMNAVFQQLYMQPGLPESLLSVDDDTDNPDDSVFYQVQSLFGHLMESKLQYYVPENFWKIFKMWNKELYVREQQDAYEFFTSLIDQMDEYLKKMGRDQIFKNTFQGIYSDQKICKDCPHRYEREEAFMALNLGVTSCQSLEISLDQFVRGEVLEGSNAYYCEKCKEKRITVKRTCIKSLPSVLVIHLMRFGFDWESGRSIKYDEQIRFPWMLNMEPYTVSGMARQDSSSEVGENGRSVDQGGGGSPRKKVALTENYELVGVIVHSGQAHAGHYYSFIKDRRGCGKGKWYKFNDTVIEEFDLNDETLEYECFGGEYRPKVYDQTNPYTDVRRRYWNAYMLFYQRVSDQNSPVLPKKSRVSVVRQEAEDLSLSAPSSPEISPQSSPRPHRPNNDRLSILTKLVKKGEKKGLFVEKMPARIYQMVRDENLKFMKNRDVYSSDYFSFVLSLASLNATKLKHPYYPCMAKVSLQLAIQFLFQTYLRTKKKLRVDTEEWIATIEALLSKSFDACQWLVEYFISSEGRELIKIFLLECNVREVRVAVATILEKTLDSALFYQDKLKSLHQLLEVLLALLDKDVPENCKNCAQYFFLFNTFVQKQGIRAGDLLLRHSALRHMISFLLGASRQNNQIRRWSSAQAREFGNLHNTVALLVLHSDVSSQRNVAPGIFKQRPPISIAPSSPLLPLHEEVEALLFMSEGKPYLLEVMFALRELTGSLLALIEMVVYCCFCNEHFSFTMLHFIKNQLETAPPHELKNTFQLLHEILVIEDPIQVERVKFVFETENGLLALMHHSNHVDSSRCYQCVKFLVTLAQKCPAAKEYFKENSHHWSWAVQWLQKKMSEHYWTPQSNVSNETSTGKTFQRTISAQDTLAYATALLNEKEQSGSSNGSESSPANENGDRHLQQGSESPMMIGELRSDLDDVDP
Procedure, shortened: as §1

[4] = target: T3, USP25 (UniProt Q9UHP3)
T3 sequence (whole entry): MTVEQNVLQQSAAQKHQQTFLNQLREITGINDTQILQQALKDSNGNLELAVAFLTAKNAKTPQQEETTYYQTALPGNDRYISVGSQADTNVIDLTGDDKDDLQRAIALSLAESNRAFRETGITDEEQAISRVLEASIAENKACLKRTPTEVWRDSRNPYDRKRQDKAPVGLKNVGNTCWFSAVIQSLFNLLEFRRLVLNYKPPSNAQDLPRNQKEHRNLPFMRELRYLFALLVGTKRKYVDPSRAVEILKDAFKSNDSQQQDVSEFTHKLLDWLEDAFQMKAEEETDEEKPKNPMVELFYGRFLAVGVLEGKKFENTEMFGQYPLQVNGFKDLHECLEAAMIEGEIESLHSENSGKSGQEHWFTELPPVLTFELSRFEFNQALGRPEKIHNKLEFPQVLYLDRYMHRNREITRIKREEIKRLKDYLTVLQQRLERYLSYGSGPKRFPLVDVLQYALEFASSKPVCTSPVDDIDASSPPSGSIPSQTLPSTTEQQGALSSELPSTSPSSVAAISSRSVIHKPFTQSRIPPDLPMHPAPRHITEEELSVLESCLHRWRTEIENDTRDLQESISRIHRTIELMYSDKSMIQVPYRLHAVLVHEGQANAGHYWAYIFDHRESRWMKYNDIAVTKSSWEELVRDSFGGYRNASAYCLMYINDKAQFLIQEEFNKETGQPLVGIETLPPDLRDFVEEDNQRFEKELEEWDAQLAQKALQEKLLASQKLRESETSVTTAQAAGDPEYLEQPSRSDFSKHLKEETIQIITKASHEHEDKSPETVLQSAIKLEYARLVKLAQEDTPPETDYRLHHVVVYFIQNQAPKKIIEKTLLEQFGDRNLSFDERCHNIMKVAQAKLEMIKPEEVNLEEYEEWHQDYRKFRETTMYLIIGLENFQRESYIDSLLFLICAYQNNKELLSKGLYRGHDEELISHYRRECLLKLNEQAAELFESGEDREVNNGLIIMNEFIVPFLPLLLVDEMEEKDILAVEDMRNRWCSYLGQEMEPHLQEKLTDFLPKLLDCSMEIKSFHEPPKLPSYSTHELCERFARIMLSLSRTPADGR
Procedure, shortened: as §1

[5] = target: T4, USP28 (UniProt Q96RU2)
T4 sequence (whole entry): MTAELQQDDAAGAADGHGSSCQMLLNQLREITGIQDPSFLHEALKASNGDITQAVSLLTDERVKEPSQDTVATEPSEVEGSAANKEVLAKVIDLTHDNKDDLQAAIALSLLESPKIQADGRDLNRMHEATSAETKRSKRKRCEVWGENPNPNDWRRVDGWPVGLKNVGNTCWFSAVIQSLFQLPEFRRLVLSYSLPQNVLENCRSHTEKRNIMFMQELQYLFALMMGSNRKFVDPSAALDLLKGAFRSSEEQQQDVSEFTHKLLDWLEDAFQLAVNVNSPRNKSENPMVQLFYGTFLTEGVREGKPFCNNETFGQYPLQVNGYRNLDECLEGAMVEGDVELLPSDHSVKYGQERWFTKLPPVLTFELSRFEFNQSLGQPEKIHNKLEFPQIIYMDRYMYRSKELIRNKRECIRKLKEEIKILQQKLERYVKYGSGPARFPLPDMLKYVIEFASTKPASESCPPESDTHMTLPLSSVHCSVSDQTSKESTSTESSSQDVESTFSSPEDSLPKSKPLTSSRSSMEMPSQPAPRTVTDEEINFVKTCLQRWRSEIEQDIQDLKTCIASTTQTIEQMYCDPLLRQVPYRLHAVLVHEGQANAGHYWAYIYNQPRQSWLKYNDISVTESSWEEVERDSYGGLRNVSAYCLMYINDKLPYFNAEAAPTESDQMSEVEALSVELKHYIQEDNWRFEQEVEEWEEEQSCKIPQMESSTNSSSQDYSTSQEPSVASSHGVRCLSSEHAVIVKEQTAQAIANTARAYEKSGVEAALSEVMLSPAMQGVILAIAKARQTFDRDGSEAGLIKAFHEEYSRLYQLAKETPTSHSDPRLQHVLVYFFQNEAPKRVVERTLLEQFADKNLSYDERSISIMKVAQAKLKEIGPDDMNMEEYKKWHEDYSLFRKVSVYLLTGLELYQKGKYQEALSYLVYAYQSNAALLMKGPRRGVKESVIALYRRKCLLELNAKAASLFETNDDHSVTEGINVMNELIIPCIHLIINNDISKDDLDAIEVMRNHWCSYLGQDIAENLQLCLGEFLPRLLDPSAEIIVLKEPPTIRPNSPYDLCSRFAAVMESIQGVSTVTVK
Procedure, shortened: as §1

Measured: log2 ratio of Biotin-Ahx-Ub-VS probe labelling

Cc1ccccc1OCC(=O)N1CCN(C(=O)CCl)CC1
inactive: [1] -0.401 | [2] 0.0214 | [3] -0.309 | [4] -0.0662 | [5] -0.249
